The list is not random: actives were taken first. Their share in the collection is about 2.4%.
Pol III holo inh – DNA polymerase III holoenzyme inhibition. reconstituted DNA polymerase III holoenzyme replication, biochemical. Potency, µM (series often up to 57.1 µM). 71,000 compounds, 0.25% hits. AID 603
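Reconstituted *E. coli* holoenzyme (0.35 nM Pol III, 1 nM beta, 154 nM SSB, 2 nM primase) was preincubated with compound for 15 min at RT. Synthesis on 1.4 nM ssM13Gori ran 35 min, then was stopped with PicoGreen/EDTA and read as dsDNA fluorescence.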
BRCT PPI red – disrupts BRCA1 BRCT binding to phosphoprotein, red fluorophore readout; BRCT-phosphopeptide binding, red fluorescence polarization; AID 892; P38398; 75,000 compounds, 0.03% hits; Potency, µM (doses to about 76.9 µM), actives largely listed as inhibitors
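Rhodamine-labelled pBACH1 10-mer (100 nM) bound to BRCT domain (100 nM) at pH 7.3; compounds incubated 12 min room temperature, polarization read. Free peptide defines full inhibition; unlabelled decapeptide titrated as control.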
BRCT PPI green – blocks human BRCA1 BRCT binding to phosphopeptide, green readout. P38398. BRCA1 BRCT-phosphopeptide binding, green fluorescence polarization. Potency, µM (series often up to 76.9 µM), actives largely listed as inhibitors. 75,000 compounds, 0.05% hits. AID 875
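Compounds were incubated for 12 min at room temperature with a complex of 100 nM fluorescein-tagged pBACH1 decapeptide and 250 nM His-tagged BRCT protein. Buffer was phosphate pH 7.3 with EDTA, DTT and Tween 20. Disruption of binding lowers the polarization signal.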
YjeE inh – displaces an ADP probe from E. coli YjeE (TsaE) | purified YjeE enzyme, qHTS inhibition assay | Potency, µM | 71,000 compounds, 0.05% hits
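Fluorescence polarization of a BODIPY Texas Red–ADP probe (2 uM) bound to purified YjeE (10 uM) was read after 15 min room-temperature incubation with compounds. Loss of polarization marks inhibitors; ADP serves as titrated control.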
Tau fil binding – binds recombinant human tau filaments. P10636. recombinant tau filaments, thioflavin S fluorescence, 15 h; filaments grown with octadecylsulfate alongside compound. Potency, µM (titrated, usually from 57.1 µM). 71,000 compounds, 2% hits. AID 596;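 further: actives lower thioflavin S fluorescence by blocking filaments or displacing dye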
Target sequence (P10636 whole entry, looked up): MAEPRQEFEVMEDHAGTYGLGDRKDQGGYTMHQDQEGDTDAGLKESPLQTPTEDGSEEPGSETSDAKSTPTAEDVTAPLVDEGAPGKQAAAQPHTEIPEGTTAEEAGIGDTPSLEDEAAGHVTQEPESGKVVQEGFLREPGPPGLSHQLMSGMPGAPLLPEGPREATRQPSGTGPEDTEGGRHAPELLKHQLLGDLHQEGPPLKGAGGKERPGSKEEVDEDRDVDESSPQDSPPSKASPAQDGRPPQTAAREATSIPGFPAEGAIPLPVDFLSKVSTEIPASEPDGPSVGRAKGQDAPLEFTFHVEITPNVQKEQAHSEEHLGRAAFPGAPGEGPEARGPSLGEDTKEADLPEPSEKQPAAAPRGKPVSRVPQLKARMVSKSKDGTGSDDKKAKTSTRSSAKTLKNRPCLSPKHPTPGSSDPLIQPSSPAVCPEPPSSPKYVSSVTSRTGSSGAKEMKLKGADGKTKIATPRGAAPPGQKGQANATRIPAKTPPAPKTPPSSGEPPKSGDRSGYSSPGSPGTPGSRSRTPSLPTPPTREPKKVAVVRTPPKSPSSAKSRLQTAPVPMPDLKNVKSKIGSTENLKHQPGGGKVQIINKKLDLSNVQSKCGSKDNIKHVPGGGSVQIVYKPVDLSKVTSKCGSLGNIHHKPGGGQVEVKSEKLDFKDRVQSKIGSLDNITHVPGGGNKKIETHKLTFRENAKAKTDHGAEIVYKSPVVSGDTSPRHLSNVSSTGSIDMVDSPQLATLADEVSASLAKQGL
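His-tagged recombinant human tau (exons 2, 3, 10; 1 uM final) fibrillized with 30 uM sodium octadecylsulfate, 15 h at 37 C, in pH 7.4 HEPES buffer with 10 uM thioflavine S and 5 mM DTT. Reduced ThS fluorescence (450/510 nm) marks activity.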
Hsp90 Hop PPI – changes Hsp90-Hop TPR2A binding signal, up or down; 71,000 compounds, 0.44% hits; AlphaScreen TPR2A-His6 binding biotin-Hsp90 C-terminal peptide; AID 595; Potency, µM (top dose mostly 57 µM); active means well fitted curve in either direction with a large enough effect; inconclusive means small, poorly fitted or top-dose-only effect, or another doubt
A number is an active result; i = inactive; ? = inconclusive; nt = not tested or not shown; [ ] = another dose, or the depositor's remark. Unless noted, the call rests on the fitted dose curve; in most records, active means well fitted curve in the direction sought with a large enough effect; inconclusive means small, poorly fitted or top-dose-only effect, or another doubt; inactive means no such curve, though single readings can be large; an effect the other way counts as inactive or inconclusive.

SMILES | Pol III holo inh | BRCT PPI red | BRCT PPI green | YjeE inh | Tau fil binding | Hsp90 Hop PPI
O=[N+]([O-])c1ccc(Nc2nc3ccccc3s2)cc1 | i[11.4 µM] | i[15.4 µM] | i[15.4 µM] | i | 4µM | i[11 µM]
CC(=O)OC1CC(C)OC(C)O1 (stereo unspecified) | i | i | i | i | i | i
CCOC(=O)c1cc2c(=O)n3ccccc3nc2n(Cc2ccc(Cl)cc2)c1=N | i | i | i | i | 0.5µM | i
COc1cccc(-c2cn3nc(C)c(C)nc3n2)c1 | i | i | i | i | 10µM | i
O=c1c(-c2ccccc2)nc2cncnc2n1Cc1ccccc1 | i | i | i | i | 20µM | i
Clc1ccc(-c2noc(CN3CCCCC3)n2)cc1 | i[11.4 µM] | i[15.4 µM] | i[15.4 µM] | i | i[11.4 µM] | i[11 µM]
C/C(=N/Nc1ccc2ccccc2n1)c1ccccc1O | i[11.4 µM] | i[15.4 µM] | i[15.4 µM] | i | i[11.4 µM] | i[11 µM]
Cc1ccccc1Cn1ccc(NC(=O)c2cc3nc(-c4ccco4)cc(C(F)(F)F)n3n2)n1 | i | i | i | i | i | i
Nc1ccccc1C(=O)CC(N)C(=O)O (stereo unspecified) | nt | i | i | nt | nt | nt
Nc1c(C(=O)NCc2ccco2)sc2nc3c(cc12)C(=O)CCC3 | i | i | i | i | 20µM | i
COc1ccc(Nc2nc3ccccc3nc2C)cc1 | i | i | i | i | 20µM | i
Cc1ccsc1/C=C/C1=NCCCN1C | nt | i | i[3.08 µM] | nt | nt | nt
COc1ccc(NCc2nnc(SCC(=O)Nc3cc(C(F)(F)F)ccc3Cl)o2)cc1 | i | i | i | i | 20µM | ?
CC(C)CC(=O)Nc1ccc(-c2cn3ccsc3n2)cc1 | i | i | i | i | 12.6µM | i
CCOC(=O)c1nn(-c2ccc(OC)cc2)c(=O)c2c(NC(=O)c3ccco3)scc12 | i | i | i | i | i | i
CCc1ccc(CNc2ccc(O)cc2)cc1 | i | i | i | i | 10µM | i
O=C1NC(c2ccco2)Nc2ccccc21 (stereo unspecified) | i | i | i | i | i | i
COc1cc([C@H](O)CO)ccc1O | i | i | i | i | i | i
COc1ccc(-n2c(=O)c(-c3cccc(C#N)c3)nc3cnc(N4CCNCC4)nc32)cc1 | i | i | i | i | i | i
Clc1ccc(-c2nnc(N3CCCC3)nn2)cc1 | i | i | i | i | 12.6µM | i
CCNc1ncc2nc(-c3ccc(F)cc3)c(=O)n(-c3ccc(OC)cc3)c2n1 | i | i | i | i | i | i
CCn1c(CSc2nnc3ccccn23)nc2cc(C(=O)O)ccc21 | i | i | i | i | i | i
O=C1[C@@H]2[C@H]3[C@H](O)[C@H](O)C/C(=N/OC[C@@H](O)COCc4ccco4)[C@@H]3CC[C@H]2C(=O)N1c1ccc(F)cc1F | nt | i[15.4 µM] | i[15.4 µM] | nt | nt | nt
O=C(Nc1ccc2c(c1)OCO2)c1ccc(CN2CCOCC2)cc1 | i | i | i | i | 16µM | i
CN(C)c1ccc(/C=N/n2ncc3ccccc32)cc1 | i | i | i | i | i | 25.1µM
SMILES | Pol III holo inh | BRCT PPI red | BRCT PPI green | YjeE inh | Tau fil binding | Hsp90 Hop PPI
CCN(CC)CCCn1c(-c2ccccc2)nc2c(N(CCOC)CCOC)nc(C)nc21 | i | i | i | i | i | i
COc1cccc(Cn2c(=O)c(-c3cc(F)cc(F)c3)nc3cnc(N4CCNCC4)nc32)c1 | i | i | i | i | 3.98µM | i
N#Cc1c(/N=C/c2cccs2)sc2c1CCC2 | i | i | i | i | 16µM | i
OC(CCN1CCCCC1)(c1ccccc1)C1CCCCC1 (stereo unspecified) | nt | i | i[3.08 µM] | nt | nt | nt
O=C(c1ccccc1)c1ccc(N2CCCC2)cc1 | i | i | i | i | i | ?
O=c1c(-c2ccc(Cl)cc2)nc2cnc(N3CCNCC3)nc2n1CCc1ccccc1 | i | i | i | i | i | i
CCOC(=O)c1ccc(-n2[nH]c(-c3ccccc3)cc2=O)cc1 | i | i | i | i | 16µM | i
Cc1ccsc1C=Nc1ccc(O)cc1 | i | i | i | ? | 20µM | i
O=C(c1ccc(-c2cccc(C(F)(F)F)c2)o1)N1CCOCC1 | i | i | i | i | i | i
CCc1ccc2c(-c3cccc(Cl)c3)nc(=O)n(CC)c2n1 | i | i | i | i | 32µM | i
NS(=O)(=O)c1ccc(N=Nc2cc3ccccc3c(C(=O)O)c2O)cc1 | i[11.4 µM] | i[15.4 µM] | i[15.4 µM] | i | 1.26µM | ?
CCN(CC)C(=O)CSc1nc(C)cc(-c2cccs2)c1C#N | i | i | i | i | i | i
O=C(O)Cn1c(=O)oc2cc(S(=O)(=O)NC3CCCCC3)ccc21 | i | i | i | i | i | i
COc1ccc2nc(NC(=O)C3CCN(S(=O)(=O)c4cccc5nsnc45)CC3)sc2c1 | i | i | i | i | 13µM | i
COc1ccc2c(=O)c3c(=O)n(Cc4ccco4)c(-c4ccc(C)cc4)nc3oc2c1 | i | i | i | i | 10µM | i
O=C(Nc1ccc(Cl)cc1C(=O)O)c1ccc2c(c1)C(=O)N(Cc1ccco1)C2=O | 31.6µM | i | i | i | ? | i
O=c1oc2c(O)c(O)cc3c(=O)oc4c(O)c(O)cc1c4c23 | 0.005µM | i | i | i | ? | 32µM
Cc1cnc(CNc2cc(-c3cccc(NS(C)(=O)=O)c3)ncn2)cn1 | i | i | i | i | i | i
COc1cc(C/C=C/c2ccccc2)c(OC)cc1O | nt | i | i[3.08 µM] | nt | nt | nt
CC1=CC(=O)NS(=O)(=O)O1 | i | i | i | i | i | i
C/C(=C\C(=O)c1ccc(F)cc1)Nc1ccc(N2CCOCC2)cc1 | i | i | i | i | 6.3µM | i
CN(C)c1ncc2nc(-c3cc(F)cc(F)c3)c(=O)n(C)c2n1 | i | i | i | i | i | i
O=C(c1cccc(-n2cnnn2)c1)N1CCOCC1 | i | i | i | i | i | i
CCOC(=O)c1nn(-c2ccc(OC)cc2)c(=O)c2c(N)scc12 | i | i | i | i | 15.8µM | i
CCCCNC(=O)C(C#N)c1nc2ccccc2nc1N1CCCC1 (stereo unspecified) | i | i | i | i | i | i
SMILES | Pol III holo inh | BRCT PPI red | BRCT PPI green | YjeE inh | Tau fil binding | Hsp90 Hop PPI
Cn1c(=O)c(C(=O)COC(=O)c2cc(-c3ccco3)nc3ccccc23)c(N)n(Cc2ccccc2)c1=O | nt | i | i | nt | nt | nt
O=c1c(-c2cc(F)cc(F)c2)nc2cnc(N3CCNCC3)nc2n1Cc1ccc(F)cc1 | i | i | i | ? | 3.98µM | i
CCN(CC)Cc1cc(Nc2ccnc3cc(Cl)ccc23)ccc1O | i | i | i | i | 3.2µM | i
CCSc1nc(-c2ccc(OC)cc2)ccc1C#N | i | i | i | i | i | 25µM
Cc1nc(C)c(C(=O)Nc2nc3c(C)cccc3s2)o1 | i | i | i | i | 32µM | i
Cc1ccc(C(C)(C)C)cc1 | i | i | i | i | i | i
CC(C)Cn1c(N)c(C(=O)COC(=O)c2cc(-c3ccco3)nc3ccccc23)c(=O)n(C)c1=O | i | i | i | i | 12.6µM | i
N#Cc1c(/N=C/c2ccco2)sc2c1CCCCC2 | i | i | i | i | 16µM | i

High-throughput results from PubChem.
